# Measurements published in the supplement of paper PMC9801561.
# ± gives the standard deviation of the averaged measurements.
# Key:
# [1] = system: Escherichia coli Nissle 1917; test: area under OmniLog respiration curve over 48 h (OmniLog units x h); higher = more growth / nutrient utilisation; extreme values may be limits of the assay; details: incubation: 48 h, 37 °C
# [2] = system: Escherichia coli Nissle 1917; test: DuctApe activity index of respiration/growth curve (0 no growth to 9 maximum) (index 0-9); higher = more growth / nutrient utilisation, active = 3 or more; extreme values may be limits of the assay; details: incubation: 48 h, 37 °C
# [3] = nutrient role: C-Source, carbohydrate
# [4] = nutrient role: sole nitrogen source (pyruvate carbon)
# [5] = nutrient role: sole phosphorus source (pyruvate carbon)
# [6] = nutrient role: C-Source, alcohol
# [7] = nutrient role: C-Source, carboxylic acid
# [8] = nutrient role: sole sulfur source (pyruvate carbon)
# [9] = nutrient role: C-Source, amino acid
# [10] = nutrient role: N-Source, inorganic
# 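Throughout, for DuctApe activity index of respiration/growth curve (0 no growth to 9 maximum): biolog PM4 phosphorus and sulfur plates, tetrazolium violet dye reduction read in the OmniLog every 15 min, kinetic curves scored by DuctApe, each plate run in triplicate.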
compound,measurement,setting,value
OCC(O)CO [Glycerol],area under OmniLog respiration curve,[1]; [3],7310 ± 730
same,DuctApe activity index,[2]; [3],7.67 (active)
OC[C@H]1O[C@@H](n2cnc3c(O)nc(O)nc32)[C@H](O)[C@@H]1O [Xanthosine],area under OmniLog respiration curve,[1]; [4],2070 ± 1300
same,DuctApe activity index,[2]; [4],4 (active)
Nc1ccn([C@@H]2O[C@H](CO)[C@@H](O)[C@H]2OP(=O)(O)O)c(=O)n1 [Cytidine 2`-Monophosphate],area under OmniLog respiration curve,[1]; [5],9170 ± 640
same,DuctApe activity index,[2]; [5],8.67 (active)
"CC(=O)C(C)=O [2,3-Butanedione]",area under OmniLog respiration curve,[1]; [6],19 ± 14
same,DuctApe activity index,[2]; [6],0 (inactive)
"Nc1ncnc2c1ncn2[C@@H]1O[C@@H]2COP(=O)(O)O[C@H]2[C@H]1O [Adenosine 3`,5`-Cyclic Monophosphate]",area under OmniLog respiration curve,[1]; [5],5670 ± 1300
same,DuctApe activity index,[2]; [5],6.67 (active)
NCC(=O)N[C@@H](CC(N)=O)C(=O)O,area under OmniLog respiration curve,[1]; [4],8340 ± 1500
same,DuctApe activity index,[2]; [4],8 (active)
CO[C@@H]1O[C@H](CO)[C@H](O)[C@H](O)[C@H]1O [b-Methyl-D-Galactoside],area under OmniLog respiration curve,[1]; [3],6290 ± 550
same,DuctApe activity index,[2]; [3],7 (active)
CCC(=O)C(=O)O [a-Ketobutyric acid],area under OmniLog respiration curve,[1]; [7],800 ± 760
same,DuctApe activity index,[2]; [7],1.67 (inactive)
OC[C@H]1OC(O)[C@@H](O)[C@@H](O)[C@@H]1O (stereo partly drawn) [D-Mannose],area under OmniLog respiration curve,[1]; [3],8430 ± 440
same,DuctApe activity index,[2]; [3],8 (active)
OC[C@H]1O[C@@](CO)(O[C@H]2O[C@H](CO)[C@@H](O)[C@H](O)[C@H]2O)[C@@H](O)[C@@H]1O [Sucrose],area under OmniLog respiration curve,[1]; [3],634 ± 420
same,DuctApe activity index,[2]; [3],1.67 (inactive)
NCCS(=O)(=O)O [Taurine],area under OmniLog respiration curve,[1]; [8],7830 ± 160
same,DuctApe activity index,[2]; [8],8 (active)
C[C@H](O)C(=O)O [L-Lactic acid],area under OmniLog respiration curve,[1]; [7],7880 ± 510
same,DuctApe activity index,[2]; [7],8 (active)
NC(=O)CCCCC1CCSS1 (racemic) [DL-Lipoamide],area under OmniLog respiration curve,[1]; [8],561 ± 220
same,DuctApe activity index,[2]; [8],1 (inactive)
O=P(O)(O)OC(CO)CO [b-Glycerol Phosphate],area under OmniLog respiration curve,[1]; [5],8820 ± 470
same,DuctApe activity index,[2]; [5],8.67 (active)
NCCCCCC(=O)O [e-Amino-N-Caproic acid],area under OmniLog respiration curve,[1]; [4],1240 ± 1000
same,DuctApe activity index,[2]; [4],2.33 (inactive)
N[C@@H](CSCSC[C@H](N)C(=O)O)C(=O)O [L-Djenkolic acid],area under OmniLog respiration curve,[1]; [8],7730 ± 190
same,DuctApe activity index,[2]; [8],8 (active)
O=C(O)[C@H](O)[C@@H](O)C(=O)O [L-Tartaric acid],area under OmniLog respiration curve,[1]; [7],34 ± 28
same,DuctApe activity index,[2]; [7],0 (inactive)
C[C@H](O)[C@@H](N)C(=O)O [D-Threonine],area under OmniLog respiration curve,[1]; [9],291 ± 470
same,DuctApe activity index,[2]; [9],0.667 (inactive)
OCc1ccccc1O[C@@H]1O[C@H](CO)[C@@H](O)[C@H](O)[C@H]1O [Salicin],area under OmniLog respiration curve,[1]; [3],4.72
same,DuctApe activity index,[2]; [3],0 (inactive)
CCC(C)N (centres undefined) [sec-Butylamine],area under OmniLog respiration curve,"[1]; nutrient role: C-Source, amine",5.72 ± 1.7
same,DuctApe activity index,"[2]; nutrient role: C-Source, amine",0 (inactive)
NCC(=O)N[C@@H](CC(=O)O)C(=O)O,area under OmniLog respiration curve,[1]; [9],8800 ± 750
same,DuctApe activity index,[2]; [9],8.67 (active)
O=C(O)[C@H]1OC(O)[C@H](O)[C@@H](O)[C@H]1O (stereo partly drawn) [D-Galacturonic acid],area under OmniLog respiration curve,[1]; [7],10200 ± 880
same,DuctApe activity index,[2]; [7],9 (active)
NC(Cc1ccc(OP(=O)(O)O)cc1)C(=O)O (stereo in doubt) [O-Phospho-D-Tyrosine],area under OmniLog respiration curve,[1]; [5],9640 ± 360
same,DuctApe activity index,[2]; [5],9 (active)
N [Ammonia],area under OmniLog respiration curve,[1]; [10],8190 ± 1000
same,DuctApe activity index,[2]; [10],8.33 (active)
O=P(O)(O)CP(=O)(O)O [Methylene Diphosphonic acid],area under OmniLog respiration curve,[1]; [5],618 ± 470
same,DuctApe activity index,[2]; [5],0.667 (inactive)
OC[C@H]1O[C@@H](S)[C@H](O)[C@@H](O)[C@@H]1O [1-Thio-b-D-Glucose],area under OmniLog respiration curve,[1]; [8],1240 ± 430
same,DuctApe activity index,[2]; [8],2.67 (inactive)
Nc1ccc(S(=O)(=O)O)cc1 [p-Aminobenzene Sulfonic acid],area under OmniLog respiration curve,[1]; [8],550 ± 470
same,DuctApe activity index,[2]; [8],0 (inactive)
O=S(=O)(O)SSS(=O)(=O)O [Tetrathionate],area under OmniLog respiration curve,[1]; [8],7150 ± 120
same,DuctApe activity index,[2]; [8],7.67 (active)
CC(=O)N[C@H]1[C@H]([C@H](O)[C@H](O)CO)OC(O)(C(=O)O)C[C@@H]1O (some centres undefined) [N-Acetyl-Neuraminic acid],area under OmniLog respiration curve,[1]; [7],6140 ± 840
same,DuctApe activity index,[2]; [7],7 (active)
O=C(O)CC(O)C(=O)O (racemic) [DL-Malic acid],area under OmniLog respiration curve,[1]; [7],8150 ± 730
same,DuctApe activity index,[2]; [7],8 (active)
Nc1[nH]cnc2ncnc1-2 [Adenine],area under OmniLog respiration curve,[1]; [4],5810 ± 860
same,DuctApe activity index,[2]; [4],6.67 (active)
CC(C)[C@@H](N)C(=O)O [D-Valine],area under OmniLog respiration curve,[1]; [4],469 ± 470
same,DuctApe activity index,[2]; [4],0.667 (inactive)
OCC(O)C(O)C(O)CO (centres undefined) [Adonitol],area under OmniLog respiration curve,[1]; [3],2610 ± 350
same,DuctApe activity index,[2]; [3],5 (active)
O=C(O)C[C@@H](O)C(=O)O [D-Malic acid],area under OmniLog respiration curve,[1]; [7],3920 ± 860
same,DuctApe activity index,[2]; [7],5.33 (active)
O=C[C@H](O)[C@@H](O)[C@H](O)[C@H](O)CO[C@@H]1O[C@H](CO)[C@@H](O)[C@H](O)[C@H]1O [Gentiobiose],area under OmniLog respiration curve,[1]; [3],475 ± 820
same,DuctApe activity index,[2]; [3],1 (inactive)
"C[N+](C)(C)CC(O)CC(=O)[O-] (racemic) [D,L-Carnitine]",area under OmniLog respiration curve,[1]; [7],5.03 ± 0.54
same,DuctApe activity index,[2]; [7],0 (inactive)
O=P(O)(O)OP(=O)(O)O [Pyrophosphate],area under OmniLog respiration curve,[1]; [5],9320 ± 480
same,DuctApe activity index,[2]; [5],9 (active)
